# Laboratory results reported in PubChem BioAssay (NCI).
# The panel holds about 79,000 compounds, 15% with a hit somewhere; the sample as a whole holds those more often. Values without a mark were called inactive. Calls of active or inactive are those of the source. Rule as the data show it: active = growth inhibition above about 70%; inactive = the rest.
# Legend:
# [1] = NCI Yeast Anticancer Drug Screen. Data for the rad52 strain (AID 147);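 also: 0% = growth of vehicle-treated control cultures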; conditions: S. cerevisiae rad52 mutant growth inhibition, hits give high values
# In short: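 DNA repair-defective yeast; compound exposure; growth scored against vehicle controls.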
# [2] = NCI Yeast Anticancer Drug Screen. Data for the wt1 strain (AID 149);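 also: 0% = growth of vehicle-treated wt1 cultures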; conditions: S. cerevisiae wt1 strain (SPY 50644) growth inhibition, hits give high values
# In short: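 wt1 strain grown with compound or vehicle; inhibition taken from the growth difference.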
# [3] = NCI Yeast Anticancer Drug Screen. Data for the rad50EPP+ strain (AID 151);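 also: 0% = growth of vehicle-treated control cultures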; conditions: S. cerevisiae rad50 mutant strain, hits give high values
# In short: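 rad50EPP+ yeast treated with test compounds. Readout: growth vs vehicle control.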
# [4] = NCI Yeast Anticancer Drug Screen. Data for the mgt1 strain (AID 153); conditions: S. cerevisiae mgt1 mutant growth inhibition, hits give high values
# In short: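 Growth inhibition relative to vehicle controls was scored for the mgt1 yeast strain after compound exposure.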
# [5] = NCI Yeast Anticancer Drug Screen. Data for the rad50 strain (AID 155);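 also: 0% = growth of vehicle-only cultures of the same strain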; conditions: S. cerevisiae rad50 strain growth inhibition, hits give high values
# In short: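 DNA repair mutant yeast, compound exposure, growth read-out; inhibition is taken relative to vehicle.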
# [6] = NCI Yeast Anticancer Drug Screen. Data for the mec2-1 strain (AID 157); conditions: S. cerevisiae mec2-1 strain, hits give high values
# In short: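 Growth inhibition is read against vehicle-treated controls after compound exposure of the mec2-1 yeast strain, which is defective in DNA damage repair or cell cycle control.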
# [7] = NCI Yeast Anticancer Drug Screen. Data for the rad14 strain (AID 159);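 also: 0% = growth of vehicle-treated control cultures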; conditions: S. cerevisiae rad14 strain growth inhibition, hits give high values
# In short: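 DNA repair-defective yeast, compound-exposed; % growth inhibition derived by comparison with vehicle-treated controls.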
# [8] = NCI Yeast Anticancer Drug Screen. Data for the sgs1 mgt1 strain (AID 161);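 also: 0% = growth of cultures given vehicle only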; conditions: S. cerevisiae sgs1 mgt1 strain, hits give high values
# In short: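 This yeast growth screen uses a strain with defined DNA-repair lesions; compound-treated growth is compared with vehicle-treated growth.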
# [9] = NCI Yeast Anticancer Drug Screen. Data for the CLN2oe strain (AID 163);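 also: 0% = growth of vehicle-only control cultures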; conditions: S. cerevisiae CLN2oe strain, hits give high values
# In short: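 Compound-treated yeast; growth vs vehicle ctrl = % inhibition. Genetically altered strain (cell-cycle control).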
# [10] = NCI Yeast Anticancer Drug Screen. Data for the cln2 rad14 strain (AID 165);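 also: 0% = growth equal to vehicle treated cultures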; conditions: S. cerevisiae cln2 rad14 strain, hits give high values
# In short: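 Growth inhibition, relative to vehicle-treated controls, is the read-out. The test organism is a yeast strain with defined genetic alterations, cln2 rad14.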
# [11] = NCI Yeast Anticancer Drug Screen. Data for the bub3 strain (AID 167); conditions: S. cerevisiae bub3 mutant strain, hits give high values
# In short: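 In this screen, a yeast mutant lacking normal mitotic checkpoint function is challenged with compound. Relative growth versus vehicle gives the inhibition value.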
# [12] = NCI Yeast Anticancer Drug Screen. Data for the mlh1 strain (AID 171);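 also: 0% = growth of vehicle-treated control cultures of the same strain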; conditions: S. cerevisiae mlh1 strain growth inhibition, hits give high values
# In short: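 Compounds are applied to a genetically altered yeast strain, and its growth is compared with that of vehicle-treated cultures to give percent inhibition.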
# [13] = NCI Yeast Anticancer Drug Screen. Data for the mlh1 rad18 strain (AID 175); conditions: S. cerevisiae mlh1 rad18 strain growth inhibition, hits give high values
# In short: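 Cells of a genetically altered yeast strain, deficient in DNA damage repair, were treated with compound. Their growth was then compared with that of vehicle-treated cultures to give inhibition.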
# [14] = NCI Yeast Anticancer Drug Screen. Data for the rad18 strain (AID 177); conditions: S. cerevisiae rad18 mutant growth inhibition, hits give high values
# In short: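 Compounds are applied to a repair-deficient yeast strain, and growth is compared with that of vehicle-treated cultures to give percent inhibition.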
# [15] = NCI Yeast Anticancer Drug Screen. Data for the sgs1 strain (AID 173);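 also: 0% = growth of vehicle-only control cultures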; conditions: S. cerevisiae sgs1 mutant, hits give high values
# In short: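 Compounds applied to genetically altered yeast; growth compared with vehicle-treated cultures to give % inhibition.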
# [16] = at 5.0 µM (retest, dose inferred, filed as 0.5)
# [17] = at 50.0 µM (retest, dose inferred, filed as 5.0)
structure (smiles),measurement,setting,value
CCc1cc(O)c(Cl)c(C)c1Cl,growth inhibition,[1]; at 1.2 µM,-5%
same,growth inhibition,[1]; at 3.7 µM,6%
same,growth inhibition,[1]; at 11.0 µM,-8%
same,growth inhibition,[1]; at 33.0 µM,14%
same,growth inhibition,[1]; at 100.0 µM,75% (active)
same,growth inhibition,[2]; at 1.2 µM,7%
same,growth inhibition,[2]; at 3.7 µM,21%
same,growth inhibition,[2]; at 11.0 µM,14%
same,growth inhibition,[2]; at 33.0 µM,20%
same,growth inhibition,[2]; at 100.0 µM,87% (active)
same,growth inhibition,[3]; at 1.2 µM,-12%
same,growth inhibition,[3]; at 3.7 µM,0%
same,growth inhibition,[3]; at 11.0 µM,-13%
same,growth inhibition,[3]; at 33.0 µM,40%
same,growth inhibition,[3]; at 100.0 µM,90% (active)
same,growth inhibition,[4]; at 1.2 µM,14%
same,growth inhibition,[4]; at 3.7 µM,3%
same,growth inhibition,[4]; at 11.0 µM,28%
same,growth inhibition,[4]; at 33.0 µM,73% (active)
same,growth inhibition,[4]; at 100.0 µM,96% (active)
same,growth inhibition,[5]; at 1.2 µM,-29%
same,growth inhibition,[5]; at 3.7 µM,-19%
same,growth inhibition,[5]; [16],42%
same,growth inhibition,[5]; at 11.0 µM,-31%
same,growth inhibition,[5]; at 33.0 µM,43%
same,growth inhibition,[5]; [17],77% (active)
same,growth inhibition,[5]; at 50.0 µM,29.6%
same,growth inhibition,[5]; at 100.0 µM,97% (active)
same,growth inhibition,[6]; at 1.2 µM,-8%
same,growth inhibition,[6]; at 3.7 µM,-5%
same,growth inhibition,[6]; [16],44%
same,growth inhibition,[6]; at 11.0 µM,-13%
same,growth inhibition,[6]; at 33.0 µM,3%
same,growth inhibition,[6]; [17],86% (active)
same,growth inhibition,[6]; at 50.0 µM,34.9%
same,growth inhibition,[6]; at 100.0 µM,73% (active)
same,growth inhibition,[7]; at 1.2 µM,9%
same,growth inhibition,[7]; at 3.7 µM,-5%
same,growth inhibition,[7]; at 11.0 µM,-8%
same,growth inhibition,[7]; at 33.0 µM,34%
same,growth inhibition,[7]; at 100.0 µM,90% (active)
same,growth inhibition,[8]; [16],-9%
same,growth inhibition,[8]; [17],33%
same,growth inhibition,[8]; at 50.0 µM,45.5%
same,growth inhibition,[9]; at 1.2 µM,18%
same,growth inhibition,[9]; at 3.7 µM,-21%
same,growth inhibition,[9]; at 11.0 µM,1%
same,growth inhibition,[9]; at 33.0 µM,28%
same,growth inhibition,[9]; at 100.0 µM,71% (active)
same,growth inhibition,[10]; [16],46%
same,growth inhibition,[10]; [17],70% (active)
same,growth inhibition,[10]; at 50.0 µM,35%
same,growth inhibition,[11]; at 1.2 µM,-11%
same,growth inhibition,[11]; at 3.7 µM,11%
same,growth inhibition,[11]; [16],21%
same,growth inhibition,[11]; at 11.0 µM,5%
same,growth inhibition,[11]; at 33.0 µM,31%
same,growth inhibition,[11]; [17],49%
same,growth inhibition,[11]; at 50.0 µM,69.5%
same,growth inhibition,[11]; at 100.0 µM,85% (active)
same,growth inhibition,[12]; at 1.2 µM,18%
same,growth inhibition,[12]; at 3.7 µM,5%
same,growth inhibition,[12]; at 11.0 µM,17%
same,growth inhibition,[12]; at 33.0 µM,40%
same,growth inhibition,[12]; at 100.0 µM,81% (active)
same,growth inhibition,[13]; [16],48%
same,growth inhibition,[13]; [17],93% (active)
same,growth inhibition,[13]; at 50.0 µM,13.9%
same,growth inhibition,[14]; at 1.2 µM,-14%
same,growth inhibition,[14]; at 3.7 µM,-30%
same,growth inhibition,[14]; at 11.0 µM,-40%
same,growth inhibition,[14]; at 33.0 µM,-27%
same,growth inhibition,[14]; at 100.0 µM,63%
O=[N+]([O-])/C=C/c1cc(Cl)c(/C=C/[N+](=O)[O-])cc1Cl,growth inhibition,[1]; at 1.2 µM,35%
same,growth inhibition,[1]; at 3.7 µM,55%
same,growth inhibition,[1]; at 11.0 µM,74% (active)
same,growth inhibition,[1]; at 33.0 µM,91% (active)
same,growth inhibition,[1]; at 100.0 µM,89% (active)
same,growth inhibition,[2]; at 1.2 µM,25%
same,growth inhibition,[2]; at 3.7 µM,32%
same,growth inhibition,[2]; at 11.0 µM,43%
same,growth inhibition,[2]; at 33.0 µM,42%
same,growth inhibition,[2]; at 100.0 µM,37%
same,growth inhibition,[3]; at 1.2 µM,13%
same,growth inhibition,[3]; at 3.7 µM,19%
same,growth inhibition,[3]; at 11.0 µM,35%
same,growth inhibition,[3]; at 33.0 µM,66%
same,growth inhibition,[3]; at 100.0 µM,70% (active)
same,growth inhibition,[4]; at 1.2 µM,36%
same,growth inhibition,[4]; at 3.7 µM,48%
same,growth inhibition,[4]; at 11.0 µM,68%
same,growth inhibition,[4]; at 33.0 µM,96% (active)
same,growth inhibition,[4]; at 100.0 µM,92% (active)
same,growth inhibition,[5]; at 1.2 µM,33%
same,growth inhibition,[5]; at 3.7 µM,55%
same,growth inhibition,[5]; [16],3%
same,growth inhibition,[5]; at 11.0 µM,81% (active)
same,growth inhibition,[5]; at 33.0 µM,97% (active)
same,growth inhibition,[5]; [17],53%
same,growth inhibition,[5]; at 50.0 µM,79.7% (active)
same,growth inhibition,[5]; at 100.0 µM,94% (active)
same,growth inhibition,[6]; at 1.2 µM,39%
same,growth inhibition,[6]; at 3.7 µM,59%
same,growth inhibition,[6]; [16],18%
same,growth inhibition,[6]; at 11.0 µM,65%
same,growth inhibition,[6]; at 33.0 µM,81% (active)
same,growth inhibition,[6]; [17],56%
same,growth inhibition,[6]; at 50.0 µM,73.5% (active)
same,growth inhibition,[6]; at 100.0 µM,85% (active)
same,growth inhibition,[7]; at 1.2 µM,25%
same,growth inhibition,[7]; at 3.7 µM,68%
same,growth inhibition,[7]; at 11.0 µM,93% (active)
same,growth inhibition,[7]; at 33.0 µM,97% (active)
same,growth inhibition,[7]; at 100.0 µM,92% (active)
same,growth inhibition,[8]; [16],23%
same,growth inhibition,[8]; [17],73% (active)
same,growth inhibition,[8]; at 50.0 µM,74.8% (active)
same,growth inhibition,[9]; at 1.2 µM,22%
same,growth inhibition,[9]; at 3.7 µM,32%
same,growth inhibition,[9]; at 11.0 µM,49%
same,growth inhibition,[9]; at 33.0 µM,69%
same,growth inhibition,[9]; at 100.0 µM,73% (active)
same,growth inhibition,[10]; [16],22%
same,growth inhibition,[10]; [17],60%
same,growth inhibition,[10]; at 50.0 µM,62.1%
same,growth inhibition,[11]; at 1.2 µM,28%
same,growth inhibition,[11]; at 3.7 µM,37%
same,growth inhibition,[11]; [16],43%
same,growth inhibition,[11]; at 11.0 µM,84% (active)
same,growth inhibition,[11]; at 33.0 µM,92% (active)
same,growth inhibition,[11]; [17],96% (active)
same,growth inhibition,[11]; at 50.0 µM,79.2% (active)
same,growth inhibition,[11]; at 100.0 µM,91% (active)
same,growth inhibition,[15]; at 1.2 µM,22%
same,growth inhibition,[15]; at 3.7 µM,16%
same,growth inhibition,[15]; at 11.0 µM,14%
same,growth inhibition,[15]; at 33.0 µM,52%
same,growth inhibition,[15]; at 100.0 µM,32%
same,growth inhibition,[13]; [16],16%
same,growth inhibition,[13]; [17],77% (active)
same,growth inhibition,[13]; at 50.0 µM,56.4%
same,growth inhibition,[14]; at 1.2 µM,19%
same,growth inhibition,[14]; at 3.7 µM,51%
same,growth inhibition,[14]; at 11.0 µM,78% (active)
same,growth inhibition,[14]; at 33.0 µM,95% (active)
same,growth inhibition,[14]; at 100.0 µM,89% (active)
CN(C)CCNc1ccc2ncnc3c2c1C(=O)c1ccccc1-3,growth inhibition,[1]; at 1.2 µM,95% (active)
same,growth inhibition,[1]; at 3.7 µM,94% (active)
same,growth inhibition,[1]; at 11.0 µM,96% (active)
same,growth inhibition,[1]; at 33.0 µM,97% (active)
same,growth inhibition,[1]; at 100.0 µM,96% (active)
same,growth inhibition,[2]; at 1.2 µM,7%
same,growth inhibition,[2]; at 3.7 µM,8%
same,growth inhibition,[2]; at 11.0 µM,15%
same,growth inhibition,[2]; at 33.0 µM,28%
same,growth inhibition,[2]; at 100.0 µM,34%
same,growth inhibition,[3]; at 1.2 µM,90% (active)
same,growth inhibition,[3]; at 3.7 µM,90% (active)
same,growth inhibition,[3]; at 11.0 µM,93% (active)
same,growth inhibition,[3]; at 33.0 µM,95% (active)
same,growth inhibition,[3]; at 100.0 µM,95% (active)
same,growth inhibition,[4]; at 1.2 µM,2%
same,growth inhibition,[4]; at 3.7 µM,6%
same,growth inhibition,[4]; at 11.0 µM,22%
same,growth inhibition,[4]; at 33.0 µM,25%
same,growth inhibition,[4]; at 100.0 µM,38%
same,growth inhibition,[5]; at 1.2 µM,94% (active)
same,growth inhibition,[5]; at 3.7 µM,95% (active)
same,growth inhibition,[5]; [16],84% (active)
same,growth inhibition,[5]; at 11.0 µM,96% (active)
same,growth inhibition,[5]; at 33.0 µM,96% (active)
same,growth inhibition,[5]; [17],97% (active)
same,growth inhibition,[5]; at 50.0 µM,76% (active)
same,growth inhibition,[5]; at 100.0 µM,96% (active)
same,growth inhibition,[6]; at 1.2 µM,22%
same,growth inhibition,[6]; at 3.7 µM,21%
